# Screening results: PubChem, National Center for Advancing Translational Sciences (NCATS)
# Most compounds without a hit are left out; they make up all but 11% or so of the library.
# PNC assembly inh: High Content Assay for Compounds that inhibit the Assembly of the Perinucleolar Compartment | PC3M PTB-GFP, PNC prevalence imaging, 16 h; hits give low values | activity change (PNC), negative = inhibition, % at 10 µM | 3.1% of 140,000 active;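 active = readout at or below -70, meaning at least 70% loss of cells showing the perinucleolar compartment, a nuclear body marking cancer cells; inconclusive = readout between -30 and a set limit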;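 note: plate controls were DMSO wells for no effect and camptothecin positive control wells for full effect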
#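 PC3M cells stably expressing PTB-GFP, 750–1000 cells/well, treated 16 h at 37 °C with compound (23 nl of library stock), in duplicate. After paraformaldehyde fixation and Hoechst stain, imaged at 20x; PNC prevalence scored by image analysis.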
# IMPase Li cell: qHTS Assay for Identifying the Cell-Membrane Permeable IMPase Inhibitors: Potentiation with Lithium; CHO-M1 cells, IP1 TR-FRET (IP-One), carbachol + lithium; 0.35% of 210,000 active; Potency, µM (top dose mostly 59.4 µM), inactives show at the top dose activity, negative = IMPase inhibition, actives largely listed as inhibitors; active = well fitted curve in the direction sought with a large enough effect; inconclusive = small, poorly fitted or top-dose-only effect, or another doubt; inactive = no such curve, though single readings can be large; an effect the other way counts as inactive or inconclusive;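 note: IP1 builds up when IMPase is blocked and the TR-FRET signal falls; potency is the fitted concentration of half-maximal effect; plate controls were basal vehicle for no effect and high inhibitor control for full effect; nearly all actives have a fitted effect of over 50% in size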
#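 Test compounds were applied to CHO-M1 cells previously cultured for 16–30 h at 2000 per well. A small lithium amount accompanied them; after 30 min at 37C, IP1 was quantified by TR-FRET.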
# NPSR antagonist: qHTS Assay for Antagonists of the Neuropeptide S Receptor: cAMP Signal Transduction; Q6W5P4; CHO-NPSR cells, cAMP TR-FRET, antagonist mode; Potency, µM (series often up to 38.3 µM), for inactives: top-dose activity change, negative = inhibition, usual class: inhibitors; 1% of 220,000 active; active = well fitted curve in the direction sought with a large enough effect; inconclusive = small, poorly fitted or top-dose-only effect, or another doubt; inactive = no such curve, though single readings can be large; an effect the other way counts as inactive or inconclusive; note: potency is the fitted concentration of half-maximal effect; nearly all actives have a fitted effect of over 50% in size
# Target sequence (Q6W5P4 whole entry, looked up): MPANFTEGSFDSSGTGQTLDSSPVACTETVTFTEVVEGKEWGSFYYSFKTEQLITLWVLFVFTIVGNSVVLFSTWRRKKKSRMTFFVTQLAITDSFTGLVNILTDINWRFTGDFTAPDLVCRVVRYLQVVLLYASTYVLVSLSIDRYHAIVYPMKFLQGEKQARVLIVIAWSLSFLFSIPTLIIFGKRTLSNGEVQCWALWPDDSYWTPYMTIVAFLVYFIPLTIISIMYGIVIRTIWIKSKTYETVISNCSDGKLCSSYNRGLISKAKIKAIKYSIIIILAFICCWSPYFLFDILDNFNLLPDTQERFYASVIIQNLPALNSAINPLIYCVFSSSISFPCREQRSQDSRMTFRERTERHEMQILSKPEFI
# HPGD inh: qHTS Assay for Inhibitors of HPGD (15-Hydroxyprostaglandin Dehydrogenase). 15-hydroxyprostaglandin dehydrogenase [NAD(+)] (Homo sapiens), P15428. purified HPGD, NADH fluorescence kinetic, PGE2 substrate. Potency, µM, for inactives: at the highest dose activity change, negative = inhibition, most hits filed as inhibitors. 4.3% of 150,000 active. AID 894, 2007; note: potency is the fitted concentration of half-maximal effect
#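 20 nM HPGD preincubated 15 min at room temperature with compound in 50 mM Tris-HCl pH 8, 0.01% Tween 20. Started with 1 mM NAD+ and 30 uM prostaglandin E2; NADH fluorescence (360/450 nm) read 5 times over 30-s intervals, last minus first.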
# ALDH1A1 inh: qHTS Assay for Inhibitors of Aldehyde Dehydrogenase 1 (ALDH1A1); Purified ALDH1A1, NADH fluorescence, propionaldehyde substrate; Potency, µM (doses to about 75.3 µM), inactives show at the top dose activity, negative = inhibition, hits mostly inhibitors; 7.3% of 220,000 active; AID 1030, 2008;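 note: potency is the fitted concentration of half-maximal effect; plate controls were no enzyme wells and a reference inhibitor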
# IMPase inh: qHTS Assay for Identifying the Cell-Membrane Permeable IMPase Inhibitors. inhibition (IP1 accumulation), % at 46.1 µM. Inositol monophosphatase 1 (Rattus norvegicus), P97697. 120,000 tested, under 10 active. CHO-M1 cells, IP1 accumulation, HTRF TR-FRET ratio; active = well fitted curve in the direction sought with a large enough effect in the signal ratio, not every such curve was filed as active; inconclusive = small, poorly fitted or top-dose-only effect, or a change in a side signal; inactive = no such curve, though single readings can be large or run the other way; the % refers to the signal ratio;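 note: cells stimulated with carbachol in lithium chloride buffer; plate controls were DMSO basal wells for no effect and reference inhibitor wells for full effect; higher means more IMPase inhibition seen as more IP1 and lower FRET ratio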
# Target sequence (P97697 whole entry, looked up): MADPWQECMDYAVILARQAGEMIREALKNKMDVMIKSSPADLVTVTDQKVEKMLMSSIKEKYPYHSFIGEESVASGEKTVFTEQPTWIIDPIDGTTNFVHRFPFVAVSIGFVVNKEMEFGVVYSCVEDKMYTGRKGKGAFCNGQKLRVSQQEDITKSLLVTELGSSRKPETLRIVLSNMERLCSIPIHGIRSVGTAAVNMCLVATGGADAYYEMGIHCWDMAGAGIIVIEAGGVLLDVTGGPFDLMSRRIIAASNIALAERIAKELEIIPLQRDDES
#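 CHO-M1 cells (CHO stably expressing M1 receptor), compound up to 46 uM final, stimulated with carbachol (50 uM as added) in buffer with 50mM LiCl, pH 7.4, 30 min at 37C. Cytosolic IP1 read by TR-FRET; AC50 from Hill fits.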
# Active calls of the source: *; ? = inconclusive; / = not tested or not shown; [ ] = dose if it differs, or a comment. Unless noted, calls come from the whole dose curve; as a rule, active = well fitted inhibition curve with a large enough effect (not every such curve was filed as active); inconclusive = small, poorly fitted or top-dose-only effect, or another doubt; inactive = no such curve, though single readings can be large or run the other way. Unless noted, % is set by controls: 0 for no effect and ±100 for the full control effect.
SMILES,PNC assembly inh,IMPase Li cell,NPSR antagonist,HPGD inh,ALDH1A1 inh,IMPase inh
CCCc1nc2c(sc3nc4c(cc32)COC(C)(C)C4)c(=O)n1CCN(CC)CC,/,6.2%,10.8%,/,17.8µM*,/
Cc1ccc(N2C(=O)C3C(C2=O)C(C(=O)c2ccc(Cl)cc2)N2CCCC32)cc1 (configuration not stated),?,6.3%[38.3 µM],-18.6%[46.1 µM],-23.2%,?,-7.2
COc1ccccc1NC(=O)Cn1c(O)c(N=NC(=O)c2ccccc2O)c2ccccc21,/,-3.0%,-22.6%,/,1.58µM*,/
CCCCCCn1cnc2c(oc3nc4c(cc32)CCCC4)c1=O,-4.9,4.8%,-20.0%[46.1 µM],-17.7%,3.55µM*,-4.8
O=C1C2CCCN2C(=O)N1CCN1CCN(c2ccccc2)CC1 (configuration not stated),-22.0,-0.7%,21.4%,0.3%,7.9%,/
O=C(Nc1ccc2nn(-c3ccccc3)nc2c1)c1ccco1,-100.0*,-15.2%,-13.0%[46.1 µM],?,0.6%,-1.4
CCN(CC)S(=O)(=O)c1ccc(O)c(NC(=O)c2ccc(N3CCOCC3)c([N+](=O)[O-])c2)c1,28.4,-2.1%,4.1%,31.6µM*,0.708µM*,/
O=C(CC1(c2ccc(Cl)cc2)C2CC3CC(C2)CC1C3)NCCO (configuration not stated),/,-13.8%,-9.0%,/,12.6µM*,/
CC(=Nc1ccccc1)C1=C(O)COC1=O,47.3,-2.2%[38.3 µM],-24.8%[46.1 µM],-9.1%,5.62µM*,3.5
COC(=O)[C@@]1(Cc2ccc(F)cc2)[C@H]2c3cc(C(=O)N(C)C)n(CCF)c3C[C@H]2CN1C(=O)c1ccccc1,/,0.7%,/,-0.2%,4.7%,/
O=C(CCC1CCCN(C(=O)c2ccc3cc[nH]c3c2)C1)N1CCN(c2ccccn2)CC1 (configuration not stated),/,8.1%,-14.5%,/,-11.8%,/
O=C1NC(=S)/C(=C\c2ccc(-c3ccccc3Cl)o2)S1,15.5,2.7%,-27.9%,15.8µM*,?,/
COc1ccc(CN=CC2=C(O)CNC2=O)cc1,-8.1,22.1%[38.3 µM],-1.5%[46.1 µM],-5.9%,-5.7%,1.2
O=c1c2ccccc2cnn1Cc1n[nH]c(=S)n1-c1ccccc1Cl,-17.4,-4.6%,5.0%,?,31.6µM*,/
Cc1cc(C)c(C)c(S(=O)(=O)N2CCN(C(=O)CCC(=O)N3CCOCC3)CC2)c1C,/,/,9.2%,/,/,/
COc1cc(/C=C/C(=O)c2ccc(NS(=O)(=O)c3ccc(C)cc3)cc2)cc(OC)c1O,34.0,8.5%,?,-17.2%,22.4µM*,-0.8
Cc1ccc(-c2nnc(-c3ccccc3)c(-c3ccccc3)n2)cc1,0.3,9.4%,-33.3%,-8.4%,?,/
O=c1c2ccccc2cnn1Cc1n[nH]c(=S)n1-c1cc(Cl)cc(Cl)c1,?,-1.8%,-2.0%,-18.1%,-7.3%,/
S=c1[nH]nc(C2CCCCC2)n1/N=C/c1ccc(Br)s1,11.4,19.2%[38.3 µM],-2.2%[46.1 µM],5.01µM*,-7.7%,5.7
Cc1c(C(=O)N2CCCCC2C)sc2ncnc(N3CCc4ccccc4C3)c12 (configuration not stated),/,3.3%,?,/,7.94µM*,/
Cc1cc(NC(=O)CSc2ccc(-c3ccccc3)nn2)no1,37.5,-7.9%[38.3 µM],7.3%[46.1 µM],-8.3%,11.6%,?
O=S(=O)(Nc1ccc(-n2cnnn2)cc1)c1ccc(F)c(F)c1F,/,/,-8.4%,/,/,/
S=c1[nH]nc(Cc2ccccc2)n1-c1cccc2ccccc12,14.4,-5.5%,-22.2%,15.8µM*,?,/
COC(=O)c1ccc([C@H]2Nc3ccc(S(=O)(=O)Nc4cccc(C)c4)cc3[C@H]3C=CC[C@H]32)cc1,/,/,/,/,/,-10.4
CCOc1ccc(C(=O)NN2C(=S)NC(C)(C)C=C2C)cc1,/,/,2.6%,/,/,/
SMILES,PNC assembly inh,IMPase Li cell,NPSR antagonist,HPGD inh,ALDH1A1 inh,IMPase inh
CCOc1ccc(C2NC(=O)NC(C)=C2[N+](=O)[O-])cc1OC (configuration not stated),/,/,9.1%,/,/,/
Cc1ccc(-n2c(Cc3cccs3)nnc2SCC(=O)Nc2ccc(S(N)(=O)=O)cc2)cc1,25.0,-5.8%[38.3 µM],?,-1.0%,?,4.6
CCOC(=O)N1CCC(NC(=O)CCN2C(=O)COc3ccccc32)CC1,-80.3*,21.1%[38.3 µM],-11.0%[46.1 µM],-6.3%,1.4%,4.1
CCOC(=O)C1=C(N)OC(CCl)=C(C#N)C1c1ccsc1 (configuration not stated),-12.1,-1.9%,-1.4%,-6.4%,7.94µM*,/
FC(F)Sc1ccc(NC(=S)NC(c2ccccc2)c2ccccc2)cc1,/,15.1%,?,/,?,/
CN1C(=O)C(CC(=O)Nc2ccc3c(c2)Cc2ccccc2-3)N(C)C1=O (configuration not stated),-13.8,29.2%[38.3 µM],10.8%[46.1 µM],-13.2%,2.2%,2.9
CCOC(=O)Cn1c(CN2CCN(C(c3ccccc3)c3ccccc3)CC2)nc2c1c(=O)n(C)c(=O)n2C,?,34.7%[38.3 µM],15.8µM*,-7.9%,-11.0%,?
Clc1ccc(Cn2nnc(-c3ccccc3)n2)cc1,-100.0*,11.7%,-8.6%[46.1 µM],-14.1%,5.5%,14.3
Fc1ccc(NC(=S)Nc2ccc(Cl)cc2)cc1,/,4.8%,-16.2%,/,-7.1%,/
CCCCC(=O)OCC(=O)Nc1ccc(OC(F)F)cc1,8.1,-0.9%[38.3 µM],1.4%[46.1 µM],-5.6%,-5.0%,-0.9
O=C(CN1CCOCC1)Nc1cc([N+](=O)[O-])ccc1Cl,/,0.6%,1.6%,/,-5.9%,/
CC(NC(=O)C1CC=CCC1C(=O)O)C1CC2CCC1C2 (configuration not stated),?,6.2%[38.3 µM],-14.1%[46.1 µM],3.0%,6.6%,2.8
CCc1nn(CC(=O)NCCCN2CCc3ccccc3C2)c(=O)c2cc3sccc3n12,39.5,8.3%,9.4%,-18.5%,?,11.3
COc1cc(CC(=O)NCc2ccccn2)cc(OC)c1OC,9.2,22.9%[38.3 µM],2.2%[46.1 µM],1.2%,11.4%,10.4
Cc1cc(-c2ccccc2)c(C#N)c(=S)[nH]1,0.8,-10.3%,4.9%,14.1µM*,7.94µM*,/
